Data: PubChem BioAssay AID1159580 (chemical genetic matrix, 2015)
In all, about 5,500 compounds went through this assay and about 2,000 (36%) were called active. About 18% were inconclusive and are not listed. No stated cut-off is given here; in the data, active means normalized growth mostly below about 0.91 (no sharp cut-off); inconclusive means no clear call, values can overlap the other calls; inactive means mostly above about 0.92. Some of the results follow.

Assay: chemical genetic growth profiling, strain panel (AID 1159580);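 further: tested at 20 µM; growth read once vehicle control cultures reached saturation at 30 °C; 1 = growth at the plate median or of vehicle wells; lower values mean less growth of the strain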
Details: S. cerevisiae deletion strains, growth OD
[1] = locus YDL101C, strain DUN1, active compounds read low
[2] = locus YHR030C, strain SLT2, active compounds read low

Measured: normalized growth

O=C(NCCNc1ccc(C(F)(F)F)cc1[N+](=O)[O-])c1cccs1
active: [2] 0.673 | locus YLR085C, strain ARP6, active compounds read low 0.775 | locus YML094W, strain GIM5, active compounds read low 0.841 | locus YPL055C, strain LGE1, active compounds read low 0.771
inactive: locus YAL013W, strain DEP1, active compounds read low 0.974 | locus YBR229C, strain ROT2, active compounds read low 0.972 | locus YCL061C, strain MRC1, active compounds read low 0.983 | [1] 0.93 | locus YDR150W, strain NUM1, active compounds read low 0.931 | locus YEL061C, strain CIN8, active compounds read low 0.948 | locus YGR078C, strain PAC10, active compounds read low 0.967 | locus YGR229C, strain SMI1, active compounds read low 0.974 | locus YHR087W, strain rtc3, active compounds read low 0.973 | locus YJR043C, strain POL32, active compounds read low 0.978 | locus YJR075W, strain HOC1, active compounds read low 0.998 | locus YLR039C, strain RIC1, active compounds read low 0.838 | locus YLR058C, strain SHM2 (second series), active compounds read low 0.967 | locus YLR262C, strain YPT6, active compounds read low 0.915 | locus YMR219W, strain ESC1, active compounds read low 0.982 | locus YMR263W, strain SAP30, active compounds read low 1.02 | locus YNL153C, strain GIM3, active compounds read low 0.976 | locus YNL298W, strain CLA4 (second series), active compounds read low 0.863 | locus YNL322C, strain KRE1, active compounds read low 0.988 | locus YNR030W, strain Alg12, active compounds read low 0.911 | locus YOL006C, strain TOP1, active compounds read low 0.778 | locus YPL241C, strain CIN2, active compounds read low 1.13 | locus YPR135W, strain CTF4, active compounds read low 0.743

Cc1c(C(=O)NCCNc2ccc(C(F)(F)F)cc2[N+](=O)[O-])cnn1-c1ccc(F)cc1
inactive: locus YAR019C, strain CDC15, active compounds read low 0.981 | locus YBL105C, strain PKC1, active compounds read low 0.971 | locus YBR135W, strain CKS1, active compounds read low 0.974 | locus YBR136W, strain MEC1, active compounds read low 0.978 | locus YBR160W, strain CDC28, active compounds read low 0.979 | locus YDL017W, strain CDC7, active compounds read low 0.982 | locus YDL028C, strain MPS1, active compounds read low 0.989 | [1] 0.988 | locus YDL108W, strain KIN28, active compounds read low 0.982 | locus YDL132W, strain cdc53, active compounds read low 0.978 | locus YDL214C, strain PRR2, active compounds read low 0.958 | locus YDR052C, strain DBF4, active compounds read low 0.985 | locus YDR054C, strain cdc34, active compounds read low 0.956 | locus YDR226W, strain ADK1, active compounds read low 0.982 | locus YDR477W, strain SNF1, active compounds read low 0.968 | locus YER123W, strain YCK3, active compounds read low 0.966 | locus YER133W, strain GLC7, active compounds read low 0.982 | locus YFL009W, strain cdc4, active compounds read low 0.98 | locus YFL029C, strain CAK1, active compounds read low 0.977 | locus YFR003C, strain YPI1, active compounds read low 0.984 | locus YFR019W, strain FAB1, active compounds read low 0.973 | locus YFR028C, strain CDC14, active compounds read low 0.978 | locus YGR040W, strain KSS1, active compounds read low 0.958 | locus YGR052W, strain FMP48, active compounds read low 1.06 | locus YGR092W, strain DBF2, active compounds read low 0.935 | [2] 0.97 | locus YHR079C, strain IRE1, active compounds read low 0.954 | locus YHR082C, strain KSP1, active compounds read low 1.01 | locus YHR205W, strain SCH9, active compounds read low 0.962 | locus YIL147C, strain SLN1, active compounds read low 0.986 | locus YJL095W, strain BCK1, active compounds read low 0.978 | locus YJL128C, strain PBS2, active compounds read low 0.946 | locus YJL157C, strain FAR1, active compounds read low 0.943 | locus YJR016C, strain ILV3, active compounds read low 0.984 | locus YJR066W, strain TOR1 (second series), active compounds read low 0.933 | locus YJR066W, strain TOR1, active compounds read low 0.999 | locus YKL048C, strain ELM1, active compounds read low 0.949 | locus YKL067W, strain YNK1, active compounds read low 0.97 | locus YKL101W, strain HSL1, active compounds read low 0.947 | locus YKL193C, strain SDS22, active compounds read low 0.983 | locus YKL203C, strain TOR2, active compounds read low 1.01 | locus YLR113W, strain HOG1, active compounds read low 0.904 | locus YLR133W, strain CKI1, active compounds read low 0.941 | locus YLR403W, strain SFP1, active compounds read low 0.937 | locus YML070W, strain DAK1, active compounds read low 0.94 | locus YMR001C, strain CDC5, active compounds read low 0.985 | locus YMR205C, strain PFK2 (second series), active compounds read low 0.978 | locus YMR277W, strain FCP1, active compounds read low 0.991 | locus YNL006W, strain LST8, active compounds read low 1 | locus YNL020C, strain ARK1, active compounds read low 0.941 | locus YNL161W, strain CBK1, active compounds read low 0.975 | locus YNL183C, strain NPR1, active compounds read low 0.986 | locus YNL207W, strain RIO2, active compounds read low 0.973 | locus YNL222W, strain SSU72, active compounds read low 0.974 | locus YNL307C, strain MCK1 (second series), active compounds read low 0.939 | locus YOL078W, strain AVO1, active compounds read low 0.986 | locus YOL136C, strain PFK27, active compounds read low 0.938 | locus YOR061W, strain CKA2, active compounds read low 0.99 | locus YOR119C, strain RIO1, active compounds read low 1.01 | locus YOR231W, strain MKK1, active compounds read low 0.912 | locus YOR329C, strain SCD5, active compounds read low 0.984 | locus YPL031C, strain PHO85, active compounds read low 0.96 | locus YPL153C, strain RAD53, active compounds read low 0.954 | locus YPL204W, strain HRR25, active compounds read low 0.943 | locus YPL209C, strain IPL1, active compounds read low 0.979 | locus YPL256C, strain CLN2, active compounds read low 0.908 | locus YPR025C, strain CCL1, active compounds read low 0.979 | locus YPR106W, strain ISR1, active compounds read low 0.965 | locus YPR111W, strain DBF20, active compounds read low 0.962 | strain NNK1, active compounds read low 0.971 | strain TSCII, active compounds read low 0.982
